Experimental data as given in PubChem BioAssay (NCATS).
Values without a mark were called inactive. Calls of active or inactive are those of the source. The rule behind the calls is not given here.

Test: qHTS assay for small molecule activators of the human pregnane X receptor (PXR) signaling pathway (AID 720659); note: 0% is about no effect
Conditions: DPX-2 HepG2 CYP3A4-luciferase, 24 h; series mostly up to 92.3 µM; activation: at the top concentration

With `C=CC(=O)NCNC(=O)C=C` the outcome was “inactive”.
In the case of `O=C(O)C(Cl)Cl`, the outcome is reported as “inactive”.
In the case of `C1CCC(NC2CCCCC2)CC1`, the outcome is reported as “inactive”.
With `CCCCCCCCCCCCCCCC[N+](C)(C)C` the outcome was “inactive”.
For `O=S(=O)(O)C(F)(F)C(F)(F)C(F)(F)C(F)(F)C(F)(F)C(F)(F)C(F)(F)C(F)(F)F`, the outcome was “inactive”.
In the case of `c1cc2ccc3cccc4ccc(c1)c2c34`, the outcome is reported as “inactive”.

First: CCOCCOC(C)=O
Second: O=C(O)CCCOc1ccc(Cl)cc1Cl
The “activation” value of the first is lower: -1.95% for the first, 20.2% for the second.

Compared with `O=[N+]([O-])c1cc([N+](=O)[O-])c2ccccc2c1`, `Nc1ccc([N+](=O)[O-])cc1` is lower in “activation” value: 4.42% for the first, 0.149% for the second.

Compared with `Nc1c(Cl)c(Cl)c(Cl)c(Cl)c1Cl`, `O=[N+]([O-])c1c(Cl)c(Cl)cc(Cl)c1Cl` is higher in “activation” value: 0% for the first, 0.269% for the second.

Compared with `Clc1cnc(Oc2ccc(Oc3ncc(Cl)cc3Cl)cc2)c(Cl)c1`, `O=C(O)c1cc(Oc2ccc(C(F)(F)F)cc2Cl)ccc1[N+](=O)[O-]` is higher in “activation” value: 9.98% for the first, 11.2% for the second.

Going from `Cc1cc(O)ccc1Cl` to `Nc1ccc(Cl)cc1`, the “activation” value falls from 0.314% to -2.14%.

First: COc1nn(CSP(=S)(OC)OC)c(=O)s1
Second: O=C(O)COc1ccccc1
The “activation” value of the first is lower: -8.11% for the first, -4.41% for the second.

Compared with `O=[N+]([O-])/N=C1\NCCN1Cc1ccc(Cl)nc1`, `OCCCBr` is higher in “activation” value: -0.736% for the first, 1.4% for the second.
